Data on 10 compounds can be found in PMC5540273 (PLoS ONE, 2017).

SMILES strings stand for the structures.

Holding throughout (conditions): concentration: 1 μM, replicates: in singlicate; n = 1
The test system of assay [1] is TYK2(JH2domain-pseudokinase).
Assay [2] has as its system TYRO3.
Assay [3] has as its system ULK1.
In assay [4] the test system is ULK2.
In assay [5] the test system is ULK3.
The subject of assay [6] is T1, VEGFR2.
T1 construct: gene KDR

For assay [7], the system named is T2, VPS34.
T2 construct: gene PIK3C3

Assay [8] has as its system VRK2.
The test system of assay [9] is WEE1.
For assay [10], the system named is WEE2.
In assay [11] the test system is WNK1.
In assay [12] the test system is WNK2.
In assay [13] the test system is WNK3.
The subject of assay [14] is WNK4.
Assay [15] deals with T3, YANK1.
T3 construct: gene STK32A

For assay [16], the system named is T4, YANK2.
T4 construct: gene STK32B

In assay [17] the test system is T5, YANK3.
T5 construct: gene STK32C

The test system of assay [18] is T6, YES.
T6 construct: gene YES1

The subject of assay [19] is T7, YSK1.
T7 construct: gene STK25

Assay [20] deals with T8, YSK4.
T8 construct: gene MAP3K19
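Further: KINOMEscan kinase panel screen.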

Consider `Cc1ccc(NC(=O)c2ccc(Cl)c(Cl)c2)cc1-c1ccc(C(=O)Nc2ccncc2)cc1` [GSK1398460], for which the “%Inh” value in assay [1] turned out to be 0%; in assay [2], 10%; in assay [3], 15%; in assay [4], 0%; in assay [5], 6%; in [6], 6%. Besides, the “%Inh” value in assay [7] is listed as 0%; in assay [8], 0%; in [9], 11%; in [10] it was 6%; in [11], 0%; in assay [12] it was 0%. The “%Inh” value in assay [13] is on record as 0%; in assay [14], 17%; in assay [15], 12%; in [16], 7%; in assay [17] it was 22%; in assay [18] it was 29%. The “%Inh” value is listed as 26% in assay [19] and 83% in [20].

Take `Cc1ccc(C)c(NC(=O)Nc2ccc(C)c(-c3ccc(C(=O)Nc4ccncc4)cc3)c2)c1` [GSK1398473]: the “%Inh” value is reported as 4% in assay [1]; 20% in assay [2]; 10% in assay [3]; 0% in assay [4]; 15% in assay [5]; 3% in assay [6]. The “%Inh” value stood at 0% in assay [7]; 0% in assay [8]; 12% in assay [9]; 12% in assay [10]; 17% in assay [11]; 97.6% in assay [12]. In addition, the “%Inh” value came out at 11% in assay [13]; 17% in assay [14]; 7% in [15]; 0% in assay [16]; 15% in assay [17]; 29% in assay [18]. The “%Inh” value in assay [19] is 0%; in assay [20] it was 87%.

`Cc1ccc(-c2ccc3occ(-c4ccc(S(C)=O)cc4)c3c2)nn1` (centres unmarked): the “%Inh” value in [1] is 18%; in assay [2], 0%; in assay [3], 0%; in assay [4], 0%; in assay [5], 0%; in assay [6] it was 0%. For the same compound, the “%Inh” value is recorded as 61% in assay [7]; 0% in [8]; 0% in [9]; 0% in assay [10]; 0% in [11]; 18% in assay [12]. Besides, the “%Inh” value in assay [13] was 0%; in [14], 0%; in assay [15], 0%; in [16] it was 1%; in assay [17], 24%; in assay [18], 0%. For the same compound, the figures for the “%Inh” value in [19] and in assay [20] were 1% and 4%, respectively.

For the compound `Nc1cccc(-c2ccc3c(N)n[nH]c3c2)c1` [GSK2193613], the “%Inh” value in assay [1] is listed as 0%; in assay [2] it was 0%; in assay [3] it was 6%; in assay [4] it was 0%; in assay [5], 3%; in assay [6] it was 0%. The “%Inh” value turned out to be 21% in assay [7]; 30% in assay [8]; 5% in assay [9]; 10% in assay [10]; 6% in [11]; 0% in [12]. The “%Inh” value in assay [13] is reported as 7%; in [14], 0%; in assay [15], 9%; in [16], 0%; in [17] it was 25%; in assay [18] it was 0%. In addition, the “%Inh” value is on record as 22% in [19] and 96.4% in assay [20].

Regarding `COC(=O)Nc1nc2cc(Oc3ccc(NC(=O)Nc4cccc(SC)c4)cc3)ccc2[nH]1.Cl` [GW697999], the “%Inh” value was 20% in assay [1]; 0% in assay [2]; 14% in assay [3]; 0% in [4]; 21% in [5]; 77% in assay [6]. Moreover, the “%Inh” value in assay [7] came out at 18%; in assay [8], 26%; in assay [9] it was 28%; in assay [10], 11%; in [11], 0%; in assay [12], 3%. Also, the “%Inh” value stood at 29% in assay [13]; 27% in assay [14]; 14% in assay [15]; 0% in assay [16]; 0% in assay [17]; 29% in [18]. The “%Inh” value in [19] is recorded as 3%; in [20], 85%.

Take `COc1cccc(C2=C(Nc3cccc(O)c3)C(=O)NC2=O)c1` [SB-390771]: the “%Inh” value turned out to be 25% in assay [1]; 0% in [2]; 17% in assay [3]; 0% in assay [4]; 23% in [5]; 3% in assay [6]. Moreover, the “%Inh” value in assay [7] turned out to be 0%; in [8] it was 10%; in assay [9], 20%; in assay [10], 12%; in assay [11] it was 13%; in assay [12] it was 25%. In addition, the “%Inh” value in assay [13] is 7%; in assay [14], 35%; in [15], 0%; in assay [16], 0%; in assay [17], 2%; in [18], 15%. The entries for the “%Inh” value in assay [19] and in [20] were 16% and 43%, respectively.

In the case of `Cc1ccc(NC(=O)c2ccnc(N3CCCCC3)c2)cc1-c1ccc(C(=O)NCC2CC2)cc1` [GW775610], the “%Inh” value in assay [1], in [2], in [3], in assay [4], in assay [5] and in assay [6] was 0% throughout. The “%Inh” value in assay [7] is recorded as 0%; in assay [8], 100%; in assay [9] it was 0%; in [10], 37%; in [11], 0%; in [12], 9%. For the same compound, the “%Inh” value is given as 0% in [13]; 0% in assay [14]; 0% in [15]; 10% in [16]; 0% in assay [17]; 0% in assay [18]. Moreover, the “%Inh” value in assay [19] and in assay [20] was 0% in each case.

`COC(=O)Nc1nc2ccc(Oc3ccc(CC(=O)Nc4cc(C(F)(F)F)ccc4F)cc3)cc2[nH]1` [GW680903]: the “%Inh” value is on record as 24% in assay [1]; 0% in assay [2]; 0% in [3]; 0% in assay [4]; 0% in [5]; 63% in assay [6]. For the same compound, the “%Inh” value in [7] is on record as 0%; in [8], 13%; in [9], 1%; in assay [10], 0%; in [11] it was 0%; in assay [12], 4%. Besides, the “%Inh” value in assay [13] is 21%; in assay [14], 48%; in assay [15] it was 9%; in assay [16], 0%; in assay [17] it was 0%; in assay [18] it was 8%. The “%Inh” value is listed as 3% in assay [19] and 42% in assay [20].

Take `Cc1ccccc1CC(=O)N1CCc2cc(-c3cn(C)c4ncnc(N)c34)ccc21` [GSK2603346]: the “%Inh” value in assay [1] came to 40%; in assay [2] it was 0%; in assay [3], 16%; in [4], 0%; in assay [5] it was 19%; in [6], 69%. For the same compound, the “%Inh” value in [7] came out at 2%; in assay [8] it was 0%; in assay [9], 0%; in assay [10], 17%; in assay [11], 18%; in assay [12], 25%. For the same compound, the “%Inh” value in assay [13] stood at 50%; in assay [14], 8%; in assay [15], 7%; in [16] it was 0%; in [17], 22%; in assay [18], 18%. Also, the “%Inh” value in assay [19] is listed as 54%; in [20] it was 84%.

Consider `O=C(Nc1n[nH]c2nc(-c3ccccc3)ccc12)C1CC1` [SB-708999], for which the “%Inh” value was 29% in [1]; 6% in [2]; 11% in [3]; 3% in assay [4]; 9% in assay [5]; 0% in [6]. In addition, the “%Inh” value is listed as 14% in [7]; 47% in assay [8]; 0% in assay [9]; 0% in [10]; 15% in [11]; 37% in assay [12]. Besides, the “%Inh” value worked out at 36% in assay [13]; 60% in [14]; 0% in [15]; 0% in assay [16]; 28% in assay [17]; 1% in assay [18]. The “%Inh” value is 0% in assay [19] and 93.9% in assay [20].
